Source: PubChem BioAssay (NCATS)
“And” between values parts separate entries of the source, which are not always exact repeats. Equal values may be shown once. Inconclusive results are not listed. Where a call stands in place of a potency, no number is given. More than one record can exist for a structure, and the calls need not agree. The source made the active and inactive calls. Unless noted, the call rests on the fitted dose curve; in most records, active means well fitted curve in the direction sought with a large enough effect; inconclusive means small, poorly fitted or top-dose-only effect, or another doubt; inactive means no such curve, though single readings can be large; an effect the other way counts as inactive or inconclusive.

Assays:
[1] = qHTS to identify inhibitors of the type 1 interferon - major histocompatibility complex class I in skeletal muscle: primary screen against the NCATS LOPAC collection (AID 1347405);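 further: human myoblasts with HiBiT tag on endogenous HLA-B stimulated by IFN-beta; lytic HiBiT luminescence reporting HLA-B protein level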
In short: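 First, engineered myoblasts carrying HLA-B-HiBiT were seeded in medium lacking dexamethasone with 4 ng/ml IFN-beta. After 1 hr, compounds were pinned in (top 46 uM final, 7 points). After 24 hrs at 37 C, luminescence was measured following 10 min lysis.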

[2] = qHTS to identify inhibitors of the type 1 interferon - major histocompatibility complex class I in skeletal muscle: primary screen against the NCATS Pharmaceutical Collection (AID 1347407);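 further: luminescence of HiBiT knocked into endogenous HLA-B as interferon-induced MHC class I level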
In short: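 A qHTS format is used: 8-point, 1:5 compound series with 46 uM top final concentration, applied alongside 4 ng/ml IFN-beta to HLA-B*08:01-HiBiT knock-in myoblasts. Luminescence is measured after 24 h treatment.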

[3] = qHTS for inhibitors of adenylyl cyclases using a fission yeast platform: a pilot screen against the NCATS LOPAC library (AID 1347410)
In short: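 Inhibition of GNAS-stimulated AC9 activity in S. pombe was inferred from derepression of a PKA-repressed fbp1-GFP reporter, measured as cytometric fluorescence after 18 h at 30C with compounds at up to 57 µM.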

[4] = qHTS to identify inhibitors of the type 1 interferon - major histocompatibility complex class I in skeletal muscle: primary screen against the NCATS Mechanism Interrogation Plate v5.0 (MIPE) Libary (AID 1347411); further: nearly all actives have a fitted effect of over 65% in size
In short: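 Seed engineered human myoblasts (HLA-B HiBit) in medium without dexamethasone containing 4 ng/ml IFN-beta; after 1 hr add compound titrations (top 46 uM final). Incubate 24 hrs at 37 C, lyse 10 min with HiBiT reagent, read luminescence.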

[5] = target: Protein phosphatase 1D (Homo sapiens) (UniProt O15297); assay: RapidFire Mass Spectrometry qHTS Assay for Modulators of WT P53-Induced Phosphatase 1 (WIP1) (AID 1347424);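 further: amount of dephosphorylated VEPPL-S-QETFS peptide product formed by WIP1; series mostly up to about 63 µM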
Chain of Protein phosphatase 1D (Homo sapiens) (O15297 whole entry, looked up): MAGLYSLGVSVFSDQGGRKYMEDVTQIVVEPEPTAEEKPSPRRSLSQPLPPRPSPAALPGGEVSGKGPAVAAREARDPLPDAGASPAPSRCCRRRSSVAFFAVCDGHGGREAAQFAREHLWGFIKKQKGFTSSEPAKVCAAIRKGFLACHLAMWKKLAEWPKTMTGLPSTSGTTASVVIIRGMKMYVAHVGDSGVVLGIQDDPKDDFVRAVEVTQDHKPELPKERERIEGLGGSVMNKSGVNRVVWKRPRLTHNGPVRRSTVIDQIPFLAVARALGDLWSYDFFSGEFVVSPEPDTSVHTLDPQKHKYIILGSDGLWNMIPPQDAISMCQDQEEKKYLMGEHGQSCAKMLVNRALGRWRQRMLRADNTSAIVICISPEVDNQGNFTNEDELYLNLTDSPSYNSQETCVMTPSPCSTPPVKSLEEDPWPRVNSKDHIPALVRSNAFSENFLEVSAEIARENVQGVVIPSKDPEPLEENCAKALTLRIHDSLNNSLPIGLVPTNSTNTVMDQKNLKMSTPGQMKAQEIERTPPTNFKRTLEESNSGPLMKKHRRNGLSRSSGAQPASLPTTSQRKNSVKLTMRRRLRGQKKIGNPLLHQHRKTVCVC
In short: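 RapidFire mass spectrometry measured dephosphorylated peptide after 5 min room-temperature reaction of 2 uM VEPPL-pS-QETFS with 10 nM WIP1 (50 mM Tris-HCl pH 7.5, 30 mM MgCl2, 0.1 mM EGTA, BSA), following 1 hr compound preincubation; 1 uM isotope-labelled product standard.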

[6] = target: Protein phosphatase 1D (Homo sapiens) (UniProt O15297); assay: Rhodamine-PBP qHTS Assay for Modulators of WT P53-Induced Phosphatase 1 (WIP1) (AID 1347425)
In short: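 WIP1 (5 nM final) was preincubated with compound for 1 hour at room temperature. It then dephosphorylated 10 uM VEPPL-pS-QETFS peptide in Tris-HCl pH 7.5 with 30 mM MgCl2. Released Pi was detected by 10 uM Rh-PBP fluorescence (ex 525/em 598 nm) read at 1-min intervals for 11 min, as delta f1 - f0.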

[7] = Validation qHTS assay for inhibitors of Activation Induced Cytidine Deaminase (AID): UDG Counterscreen signal (AID 1347427)
In short: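 Fluorescence at 560 nm excitation, 665 nm emission reports UDG signal after 250 mM NaOH (2x) addition and 30 min. Enzymes (AID 1 uM, UDG 2 U/mL, at 4/3x) preincubated 10 min with compound, then 4 h with 4x 250 nM DJC20/DJC23 substrate at room temperature.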

[8] = target: Single-stranded DNA cytosine deaminase (Homo sapiens) (UniProt Q9GZX7); assay: Validation qHTS assay for inhibitors of Activation Induced Cytidine Deaminase (AID): AID signal (AID 1347429)
Chain of Single-stranded DNA cytosine deaminase (Homo sapiens) (Q9GZX7 whole entry, looked up): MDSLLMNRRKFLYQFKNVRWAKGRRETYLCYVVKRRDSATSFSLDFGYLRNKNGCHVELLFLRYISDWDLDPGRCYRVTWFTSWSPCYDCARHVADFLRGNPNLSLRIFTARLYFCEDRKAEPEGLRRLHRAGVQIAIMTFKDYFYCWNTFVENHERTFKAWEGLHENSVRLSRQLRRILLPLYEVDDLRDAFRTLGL
In short: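 Steps: dispense AID with UDG; pin-transfer compound up to 114 uM final; add DJC20/DJC23 substrate and hold 4 hr at room temperature; add NaOH, hold 30 min; read FRET signal (540/590 nm).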

[9] = Primary qHTS for inhibitors of La Crosse Virus (LACV) - induced cell death in SH-SY5Y cells (AID 1508616);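 further: top concentration of the series differs between compounds; higher means more rescue of cells from virus-induced death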
In short: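 SH-SY5Y, 6000 cells/well; cpd via pin tool in DMSO; LACV 0.01 MOI; 6 d 37C 5% CO2; ATPLite, 5 min RT; luminescence normalized to ±virus DMSO controls.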

[10] = target: Calcium and integrin-binding protein 1 (Homo sapiens) (UniProt Q99828); assay: Validation qHTS for Identification of Calcium Integrin Binding protein 1 (CIB1) Competitor (AID 1508618)
Chain of Calcium and integrin-binding protein 1 (Homo sapiens) (Q99828 whole entry, looked up): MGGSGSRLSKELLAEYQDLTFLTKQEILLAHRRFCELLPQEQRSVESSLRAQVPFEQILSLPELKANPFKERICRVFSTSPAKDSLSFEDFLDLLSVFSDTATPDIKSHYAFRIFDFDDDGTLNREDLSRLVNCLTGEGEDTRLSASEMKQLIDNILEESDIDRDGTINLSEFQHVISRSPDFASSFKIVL
In short: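 Fluorescence polarization with 1 uM CIB1-GST and 100 nM FITC-alphaIIb peptide in HEPES pH 7.4, NaCl, 5 mM CaCl2, Tween20. Compounds at up to 114 uM final, preincubated with protein 15 min; read after 15 min more at RT.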

[11] = target: Calcium and integrin-binding protein 1 (Homo sapiens) (UniProt Q99828); assay: Primary qHTS for Identification of Calcium Integrin Binding Protein 1 (CIB1) Competitor (AID 1508620);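 further: GST tagged CIB1 binding a fluorescein labelled alphaIIb integrin peptide tracer; top concentration of the series differs between compounds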
In short: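 CIB1-GST (1 uM final) and compound incubated 15 min at room temperature before adding FITC-alphaIIb peptide tracer (100 nM final). Competition for binding read by fluorescence polarization (ex 480, em 540) after another 15 min at room temperature.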

[12] = Primary qHTS for small molecule stabilizers of the endoplasmic reticulum resident proteome: Secreted ER Calcium Modulated Protein (SERCaMP) assay (AID 1508630); further: potency means the concentration at half of the fitted maximal effect
In short: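 The SH-SY5Y reporter protocol was run at 3 concentrations up to 38.3 uM (primary) or 11 concentrations (follow-up): 16 h compound, 100 nM thapsigargin for 4 h, then extracellular luciferase luminescence.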

[13] = A High-Content qHTS Against Drug Library for the Identification of Small Molecules that Inhibit DYT1 Early Onset Primary Dystonia-Associated Cell Pathology (AID 1645839; calls by dose curve; further: series mostly up to about 46 µM)
In short: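 High-content imaging quantified EGFP-TorsinA mislocalization in HEK293-derived cells inducibly expressing DYT1 mutant torsinA, after 48 h exposure to compound given together with tetracycline induction. Cell count served as a toxicity channel alongside %pathology.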

[14] = target: Cytochrome P450 2D6 (Homo sapiens) (UniProt P10635); assay: Cytochrome P450 family 2 subfamily D member 6 (CYP2D6) small molecule antagonists: luciferase biochemical (cell-free) qHTS assay (AID 1645840; active means well fitted curve in the direction sought with a large enough effect in the repeat runs; an effect the other way counts as inactive or inconclusive; further: nearly all actives have a fitted effect of over 55% in size; further: potency means the concentration at half of the fitted maximal effect)
Chain of Cytochrome P450 2D6 (Homo sapiens) (P10635 whole entry, looked up): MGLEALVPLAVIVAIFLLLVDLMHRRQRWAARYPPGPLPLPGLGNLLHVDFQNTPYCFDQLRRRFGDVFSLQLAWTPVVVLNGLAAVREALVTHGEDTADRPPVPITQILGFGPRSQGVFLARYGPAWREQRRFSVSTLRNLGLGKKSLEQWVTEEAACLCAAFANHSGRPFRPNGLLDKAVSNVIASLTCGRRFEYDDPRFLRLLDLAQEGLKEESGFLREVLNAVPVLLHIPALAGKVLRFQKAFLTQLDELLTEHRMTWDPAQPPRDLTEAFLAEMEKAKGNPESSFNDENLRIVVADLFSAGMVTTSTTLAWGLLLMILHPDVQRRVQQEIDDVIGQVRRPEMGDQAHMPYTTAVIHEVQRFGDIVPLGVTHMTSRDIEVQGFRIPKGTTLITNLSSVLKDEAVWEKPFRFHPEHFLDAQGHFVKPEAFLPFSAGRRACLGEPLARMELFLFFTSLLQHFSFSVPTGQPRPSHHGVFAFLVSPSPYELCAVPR
In short: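 P450-Glo CYP2D6 system: proluciferin substrate converted by enzyme to luciferin, read by luminescence proportional to activity. Enzyme-substrate mix with compound 10 min at room temperature, then NADPH regeneration 1 h before detection reagent.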

[15] = Counterscreen qHTS for small molecule stabilizers of the endoplasmic reticulum resident proteome: GLuc-NoTag assay (AID 1508627); further: series mostly up to about 76 µM
In short: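 Counterscreen line: SH-SY5Y-GLuc-NoTag cells, treated with compound 19 hr before a 4 hr, 100 nM thapsigargin calcium depletion. Secreted Gaussia luciferase in the medium was measured by luminescence after coelenterazine was added (0.07x final), with cells unlysed.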

[16] = Confirmatory qHTS for small molecule stabilizers of the endoplasmic reticulum resident proteome: Secreted ER Calcium Modulated Protein (SERCaMP) assay (AID 1508628); further: nearly all actives have a fitted effect of over 40% in size; further: potency means the concentration at half of the fitted maximal effect
In short: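 Reporter secretion upon ER calcium depletion (100 nM thapsigargin, 4 h, 37C) is measured as medium luminescence with coelenterazine, after 16 h compound pretreatment of SH-SY5Y-GLuc-SERCaMP cells; primary at three concentrations up to 38.3 uM, follow-up at 11 (up to 76.6 uM).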

[17] = Viability qHTS for inhibitors of the SERCaMP assay screened against the NCATS CANVASS Library (AID 1347400); further: series mostly up to about 92 µM; nearly all actives have a fitted effect of over 70% in size
In short: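 Seed SH-SY5Y-GLuc SERCaMP MJH297 cells at 1000 per well, incubate 4 h, add compounds across an 11-point range, incubate 48 h at 37C, then add CellTiter-Glo and read luminescence.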

[18] = Redox Reaction Profiling qHTS: Assay Interference Panel against the NCATS CANVASS Library (AID 1347401)
In short: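 Redox-cycling liability assessed as DTT-driven conversion of resazurin (5 uM, with 200 uM DTT, HEPES pH 7.3) to fluorescent resorufin. Fluorescence at 525/598 nm measured initially and after 15 min dark incubation.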

| SMILES | Potency [1] | Potency [2] | outcome [3] | Potency [4] | Potency [5] | outcome [6] | Potency [7] | Potency [8] | Potency [9] | Potency [10] | Potency [11] | Potency [12] | Potency [13] | Potency [14] | Potency [15] | Potency [16] | outcome [17] | outcome [18] |
| --- | --- | --- | --- | --- | --- | --- | --- | --- | --- | --- | --- | --- | --- | --- | --- | --- | --- | --- |
| NC(=O)OCC(COC(N)=O)c1ccccc1 | inactive | inactive | inactive | inactive | inactive | inactive | inactive | inactive | inactive | inactive | inactive | inactive | inactive | inactive |  |  |  |  |
| COc1ccc(C2CNC(=O)C2)cc1OC1CCCC1 (centres undefined) | inactive | inactive | inactive | inactive | inactive | inactive | inactive | inactive | inactive | inactive | inactive | inactive | inactive | inactive |  |  |  |  |
| CN(C)c1nc(N(C)C)nc(N(C)C)n1 | inactive | inactive | inactive | inactive | inactive | inactive | inactive | inactive | inactive | inactive | inactive | inactive | inactive |  |  |  |  |  |
| Cn1cnc2c1c(=O)[nH]c(=O)n2C | inactive | inactive | inactive | inactive | inactive | inactive | inactive | inactive | inactive | inactive | inactive | inactive | inactive |  |  |  |  |  |
| NS(=O)(=O)c1cc2c(cc1Cl)NCNS2(=O)=O | inactive | inactive | inactive | inactive | inactive | inactive | inactive | inactive | inactive | inactive | inactive | inactive | inactive | inactive |  |  |  |  |
| CCOC(=O)c1ncn2c1CN(C)C(=O)c1cc(F)ccc1-2 | inactive | inactive | inactive | inactive | inactive | inactive | inactive | inactive | inactive | inactive | inactive | inactive | inactive | inactive |  |  |  |  |
| CCCNCC(O)COc1ccccc1C(=O)CCc1ccccc1 (centres undefined) | inactive | inactive | inactive | inactive | inactive | inactive | inactive | inactive | inactive | inactive | inactive | inactive |  |  | inactive | inactive |  |  |
| Nc1c2c(nc3ccccc13)CCCC2 | inactive | inactive | inactive | inactive | inactive | inactive | inactive | inactive | inactive | inactive | inactive | inactive | inactive | 9.77 µM (active) |  |  |  |  |
| CN1CCC(=C2c3ccccc3CC(=O)c3sccc32)CC1 | inactive | inactive | inactive | inactive | inactive | inactive | inactive | inactive | inactive | inactive | inactive | inactive | inactive | 1.38 µM (active) | inactive | 20 µM (active) and 25.1 µM (active) |  |  |
| NCCCCCC(=O)O | inactive | inactive | inactive | inactive | inactive | inactive | inactive | inactive | inactive | inactive | inactive | inactive and 33.5 µM (active) | inactive | inactive |  |  |  |  |
| NC(CO)C(=O)NNCc1ccc(O)c(O)c1O (centres undefined) | inactive | inactive | inactive | inactive | inactive | inactive | inactive | inactive | inactive | inactive | inactive | inactive | inactive |  |  |  |  |  |
| CN1C(C(=O)Nc2ccccn2)=C(O)c2ccccc2S1(=O)=O | inactive | inactive | inactive | inactive | inactive | inactive | inactive | inactive | inactive | inactive | inactive | inactive | inactive | inactive |  |  |  |  |
| COc1ccc2[nH]cc(CCNC(C)=O)c2c1 | inactive | inactive | inactive | inactive | inactive | inactive | inactive | inactive | inactive | inactive | inactive | inactive | inactive | inactive |  |  | inactive | inactive |
| CN1CCC(=C2c3ccccc3C=Cc3ccccc32)CC1 | inactive | inactive | inactive | inactive | inactive | inactive | inactive | inactive | inactive | inactive | inactive |  |  | 2.19 µM (active) | inactive | 20 µM (active) and 15.8 µM (active) |  |  |
| NCCS(=O)(=O)O | inactive | inactive | inactive | inactive | inactive | inactive | inactive | inactive | inactive | inactive | inactive | inactive | inactive |  |  |  |  |  |
| C[C@H]1c2cccc(O)c2C(O)=C2C(=O)[C@]3(O)C(O)=C(C(N)=O)C(=O)[C@@H](N(C)C)[C@@H]3[C@@H](O)[C@@H]21 | inactive | inactive | inactive | inactive | inactive | inactive | inactive | inactive | inactive | inactive | inactive | inactive | inactive | inactive |  |  |  |  |
| CC12CC3CC(C)(C1)CC(N)(C3)C2 | inactive | inactive | inactive | inactive | inactive | inactive | inactive | inactive | inactive | inactive | inactive | inactive |  | inactive | inactive | 11.2 µM (active) and 39.8 µM (active) |  |  |
